Rows were chosen to be rich in hits. Some 0.87% of all compounds tested hit in one or more screens of this group.
EPAC2 antagonist – EPAC2 (human) antagonism; hit rate 0.18% among 360,000; AID 720708; Potency, µM (doses to about 114 µM), without a hit: top-dose activity, negative = inhibition, actives largely listed as inhibitors; Q8WZA2; EPAC2 GEF exchange of Rap1B-BODIPY-GDP, fluorescence; also: potency is read from the fitted curve at half-maximal effect; % is scaled to controls: 0 for no effect and ±100 for the full control effect; nearly all actives have a fitted effect of over 45% in size
EPAC2 ag – activates human EPAC2 exchange factor | Q8WZA2 | EPAC2 activation, biochemical qHTS; response scale: 100% = 6.5 mM cAMP response | Potency, µM (series often up to 154 µM), inactives show top-dose activation, actives largely listed as activators | hit rate 0.079% among 360,000 | AID 720711; also: potency is read from the fitted curve at half-maximal effect; nearly all actives have a fitted effect of over 50% in size
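EPAC2 (100 nM) mixed with Rap1B loaded with BODIPY-GDP (250 nM) plus 50 uM unlabeled GDP; compounds pinned in, 5 min RT, then read every 5 min for 30 min (ex 480, em 540 nm). Normalized to cAMP control.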
FBPA coupling cs – coupling enzyme interference in Giardia aldolase counter-screen | coupling enzyme system counterscreen, AmpLite Red fluorescence | activity change, negative = inhibition, % at 58.2 µM, hits read low | hit rate 0.67% among 290,000; in the data active = activity change below about -30%; also: % is scaled to controls: 0 for no effect and ±100 for the full control effect
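Activity here indicates interference with the coupling reaction, not aldolase inhibition. Compounds at 57.5 uM final met coupling enzymes for 10 min at RT; substrate and AmpLite Red detection followed, with a 525/598 nm fluorescence read after 20 min.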
EPAC1 antag – antagonists of human EPAC1. hit rate 0.14% among 360,000. EPAC1 GEF assay, Rap1b-BODIPY-GDP exchange fluorescence. Potency, µM (series often up to 115 µM), for inactives: at the top dose activity change, negative = inhibition, usual class: inhibitors. O95398;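 also: potency is read from the fitted curve at half-maximal effect; plate controls were vehicle for no effect and positive control for full effect; nearly all actives have a fitted effect of over 50% in size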
Target sequence (O95398 whole entry, looked up): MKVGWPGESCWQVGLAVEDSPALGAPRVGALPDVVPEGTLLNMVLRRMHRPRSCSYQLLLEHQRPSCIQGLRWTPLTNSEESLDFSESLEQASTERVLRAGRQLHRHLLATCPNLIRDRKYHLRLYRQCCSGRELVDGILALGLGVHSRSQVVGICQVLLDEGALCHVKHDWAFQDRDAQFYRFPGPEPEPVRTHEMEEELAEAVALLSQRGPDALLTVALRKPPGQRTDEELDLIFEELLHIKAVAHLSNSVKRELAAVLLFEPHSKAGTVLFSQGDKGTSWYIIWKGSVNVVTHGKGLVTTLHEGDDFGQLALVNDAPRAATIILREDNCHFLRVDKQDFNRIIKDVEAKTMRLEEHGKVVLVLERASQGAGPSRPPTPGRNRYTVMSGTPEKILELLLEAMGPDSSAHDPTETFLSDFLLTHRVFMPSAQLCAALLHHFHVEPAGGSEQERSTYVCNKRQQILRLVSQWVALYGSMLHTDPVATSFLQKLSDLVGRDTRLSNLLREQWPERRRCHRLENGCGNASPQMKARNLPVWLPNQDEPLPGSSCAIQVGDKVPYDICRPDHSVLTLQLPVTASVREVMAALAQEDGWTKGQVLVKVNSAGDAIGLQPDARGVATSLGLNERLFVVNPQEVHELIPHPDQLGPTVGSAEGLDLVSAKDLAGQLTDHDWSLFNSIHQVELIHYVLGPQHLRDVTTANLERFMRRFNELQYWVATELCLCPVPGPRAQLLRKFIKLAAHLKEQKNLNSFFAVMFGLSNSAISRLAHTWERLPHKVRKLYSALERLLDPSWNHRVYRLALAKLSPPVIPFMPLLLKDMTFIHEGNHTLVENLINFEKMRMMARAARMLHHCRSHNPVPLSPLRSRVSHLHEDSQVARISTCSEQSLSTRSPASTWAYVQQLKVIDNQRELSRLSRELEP
EPAC1 ag – agonists of human EPAC1 | EPAC1 agonist qHTS, biochemical assay; response scale: 100% = response to 6.5 mM cAMP | Potency, µM (doses to about 154 µM), for the others: at the highest dose activation, actives largely listed as activators | hit rate 0.073% among 360,000 | AID 720707; also: potency is read from the fitted curve at half-maximal effect; nearly all actives have a fitted effect of over 60% in size
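Nucleotide exchange assay: 100 nM EPAC1 with 250 nM Rap1B loaded with BODIPY-GDP and 50 uM GDP, room temperature. Fluorescence (480/540 nm) read every 5 min for 30 min; signal change normalized to 6.5 mM cAMP as full agonist.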
USP1-UAF1 inh – inhibitors of human USP1/UAF1 deubiquitinase; O94782; recombinant USP1/UAF1, Ub-Rhodamine cleavage fluorescence; Potency, µM (doses to about 57.1 µM), for inactives: at the top dose activity change, negative = inhibition, usual class: inhibitors; hit rate 0.23% among 390,000; AID 743255; also: potency is read from the fitted curve at half-maximal effect; % is scaled to controls: 0 for no effect and ±100 for the full control effect; nearly all actives have a fitted effect of over 60% in size
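USP1/UAF1 complex (1 nM) preincubated 15 min at room temperature with compound, then Ub-Rho substrate (150 nM final) added. Kinetic fluorescence at 480/540 nm over 6 reads at 60 s intervals; 50 mM HEPES pH 7.8, 0.5 mM EDTA, 0.1 mg/ml BSA, 1 mM TCEP, 0.01% Tween-20.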
An asterisk follows results filed as active; ? = inconclusive; . = not tested or not shown. Unless noted, calls follow the shape of the dose curve; as a rule, active = well fitted curve in the direction sought with a large enough effect; inconclusive = small, poorly fitted or top-dose-only effect, or another doubt; inactive = no such curve, though single readings can be large; an effect the other way counts as inactive or inconclusive.

SMILES | EPAC2 antagonist | EPAC2 ag | FBPA coupling cs | EPAC1 antag | EPAC1 ag | USP1-UAF1 inh
CCCCNC(=O)c1c(N)n(Cc2ccc3c(c2)OCO3)c2nc3ccccc3nc12 | 1% | 10% | -13 | -29% | 8% | 28µM*
CN1C[C@@H](C(=O)N[C@@]2(C)O[C@]3(O)C4CCCN4C(=O)[C@@H](Cc4ccccc4)N3C2=O)C=C2c3cccc4[nH]cc(c34)C[C@@H]21 (stereo not given in full) | . | . | -32* | . | . | .
O=C(C[C@H]1C=C[C@H](NC(=O)Nc2ccccc2F)[C@@H](CO)O1)NCc1ccc(-c2ccccc2)cc1 | ? | 3% | . | 5% | -1% | .
O=C1NC(=O)N(c2ccccc2F)C(=O)/C1=C/c1ccc(Sc2nc3ccccc3[nH]2)o1 | -1% | -1% | 6 | 25µM* | 14% | -16%
Cc1cc(C=C(C#N)C#N)ccc1N1CCCC1 | 7% | 100µM* | -1 | 2% | ? | ?
O=C1NC(=O)N(c2cccc(Cl)c2)C(=O)/C1=C\c1ccc(Sc2nc3ccccc3[nH]2)o1 | -3% | 1% | 5 | 45µM* | -2% | -14%
O=C1C=CC(=O)C2C1C1(Cl)C(Cl)=C(Cl)C2(Cl)C1(Cl)Cl (stereo not given) | 56µM* | 9% | . | -12% | -1% | -23%
c1ccc(C[n+]2ccccc2)cc1 | 12% | 2% | . | -5% | -5% | 5%
CN1C[C@H](CO)C=C2c3cccc4[nH]cc(c34)C[C@H]21 | -1% | -7% | 5 | -19% | -5% | ?
CC(C)OCCCNC(=O)c1c(N)n(CC2CCCO2)c2nc3ccccc3nc12 (stereo not given) | ? | 3% | -47* | ? | 6% | 28µM*
CC(C)[C@@]1(NC(=O)[C@@H]2C=C3c4cccc5[nH]cc(c45)C[C@H]3N(C)C2)O[C@@]2(O)[C@@H]3CCCN3C(=O)[C@H](Cc3ccccc3)N2C1=O | . | . | -40* | . | . | .
COC(=O)C(O)(c1ccc(N(C)C(=O)OC(C)C)cc1)C(F)(F)F (stereo not given) | -15% | -17% | 0 | -12% | -5% | -3%
CC(C)[C@@]1(NC(=O)[C@@H]2C[C@H]3c4cccc5[nH]cc(c45)C[C@@H]3N(C)C2)O[C@]2(O)[C@H]3CCCN3C(=O)CN2C1=O | . | . | 0 | . | . | .
CN1C[C@@H](CO)C=C2c3cccc4[nH]cc(c34)CC21 (stereo not given in full) | . | . | -1 | . | . | .
COc1ccccc1-n1c(-c2ccccc2Cl)nc2ccccc2c1=O | ? | -8% | 0 | -17% | -5% | -9%
O=C(c1ccc2nc(-c3ccco3)c(-c3ccco3)nc2c1)N1CCC2(CC1)OCCO2 | 6% | 0% | -45* | -11% | -8% | -25%
CCOCCCn1c(N)c(C(=O)Nc2sc3c(c2C(=O)OC)CCCC3)c2nc3ccccc3nc21 | 10% | 15% | -45* | 9% | -2% | -22%
COP(=S)(OC)Oc1ccc([N+](=O)[O-])c(C)c1 | . | . | 0 | . | . | .
O=c1nc(/C=C/c2ccc(Cl)cc2Cl)cc(C(F)(F)F)[nH]1 | 56µM* | -2% | 1 | ? | -20% | ?
CCc1cccc(CC)c1NC(=S)N1CC2CC(C1)c1cccc(=O)n1C2 (stereo not given) | 6% | -2% | 1 | 4% | 6% | -12%
CC12CCC(=O)C=C1CCC1C2CCC2(C)C1CCC2(O)CC#N (stereo not given) | 15% | -2% | . | 7% | -7% | -1%
COCCCn1c(N)c(C(=O)NCCC(C)C)c2nc3ccccc3nc21 | ? | -3% | -46* | 50µM* | 23% | 22µM*
CCCn1ncc(CN2CCCC(C(=O)c3cccc(OC)c3)C2)c1C (stereo not given) | 12% | 5% | 2 | 9% | 0% | -20%
CCCNC(=O)c1c(N)n(CC2CCCO2)c2nc3ccccc3nc12 (stereo not given) | -6% | 3% | -51* | -21% | -3% | ?
CCCCCn1c(N)c(C(=O)NCc2cccs2)c2nc3ccccc3nc21 | -2% | -7% | -17 | -2% | 0% | ?
SMILES | EPAC2 antagonist | EPAC2 ag | FBPA coupling cs | EPAC1 antag | EPAC1 ag | USP1-UAF1 inh
Nc1cc2nc3ccccc3nc2cc1N | 9% | 22% | -34* | 18% | 14% | -19%
CC(C)CCOP(=O)(c1ccc(N(C)C)cc1)C(O)c1c(Cl)cccc1Cl (stereo not given) | ? | 3% | 0 | ? | -3% | -3%
COc1ccc(-n2c(O)c(/C=C/C=Nc3ccccc3)c(=O)[nH]c2=O)cc1 | 54% | ? | -6 | 25% | 100µM* | 32µM*
CC(C)C[C@H]1C(=O)N2CCCC2[C@]2(O)O[C@](NC(=O)[C@@H]3C=C4c5cccc6[nH]cc(c56)CC4N(C)C3)(C(C)C)C(=O)N12 (stereo not given in full) | 6% | 0% | -38* | -5% | -28% | 13µM*
CCCCCCC(C)(C)c1ccc([C@@H]2C[C@H](O)CC[C@@H]2CCCO)c(O)c1 | . | . | -4 | . | . | .
COC(=O)C1C(O)C(C)C(O)C(C)/C=C\C=C(/C)C(=O)Nc2c(C)c(OC(C)=O)c3c(c2O)C(=O)C(C)=C2OCOC(=C23)/C(C)=C/C(C)(O)C(O)C(C)C1O (stereo not given) | -2% | 5% | -30* | 8% | -4% | ?
CCCCn1c(N)c(C(=O)OCCOC)c2nc3ccccc3nc21 | 5% | 18% | -21 | -1% | 10% | -3%
CCOc1ccc(-n2c(/C=C/c3ccccc3)nc3ccccc3c2=O)cc1 | . | . | . | . | . | -31%
COC(=O)[C@@]1(Cc2ccccc2)[C@H]2c3cc(C(=O)N(C)C)[nH]c3C[C@H]2CN1C(=O)c1ccccc1 | . | . | -1 | . | . | .
Nc1c(C(=O)NCCCc2ccccc2)c2nc3ccccc3nc2n1Cc1cccs1 | -9% | 13% | -51* | -16% | 20% | ?
CCCCCn1cc(C(=O)C(=O)N2CCOCC2)c2ccccc21 | -7% | 1% | . | -24% | -2% | -24%
COc1cc2c(cc1OC)-c1c(OC)c(OC)cc3c1C(C2)N(C)CC3 (stereo not given) | 0% | 5% | -42* | ? | -18% | ?
COc1cccc(N2C(=O)NC(=O)/C(=C/c3ccc([N+](=O)[O-])s3)C2=O)c1 | -23% | 4% | -10 | ? | 2% | ?
COC(=O)C1C2c3ccccc3C(c3ccccc32)C1(C)C(=O)OC (stereo not given) | 32µM* | 7% | . | 4% | 2% | 2%
Nc1c(C(=O)NCc2ccco2)c2nc3ccccc3nc2n1Cc1ccccc1 | -3% | 11% | -28 | -12% | -5% | -17%
